Results from PubChem BioAssay (EPA / NIEHS).
Several values for one entry are separate records, joined by “and”; a condition that tells them apart may be missing. Identical values can stand only once. Results filed as inconclusive are left out. More than one record can exist for a structure, and the calls need not agree. Activity calls are given as the source filed them. The calls were made as follows, unless noted: active = hit-call score of the fitted dose curve at least 0.9, where 1 is the maximum; inconclusive = response in the unintended direction; inactive = score below 0.9.

Assays:
[1] = target: Estrogen receptor beta (Homo sapiens) (UniProt Q92731); experiment: OT_ER_ERbERb_1440: Odyssey Thera (OT) 24-hour HEK293T Protein-Complementation Assay for Estrogen Receptor-beta/-beta Homodimer (AID 2283380);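 also: scored as signal increase over DMSO baseline for both agonists and antagonists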
Chain of Estrogen receptor beta (Homo sapiens) (Q92731 whole entry, looked up, the tested form may be a part): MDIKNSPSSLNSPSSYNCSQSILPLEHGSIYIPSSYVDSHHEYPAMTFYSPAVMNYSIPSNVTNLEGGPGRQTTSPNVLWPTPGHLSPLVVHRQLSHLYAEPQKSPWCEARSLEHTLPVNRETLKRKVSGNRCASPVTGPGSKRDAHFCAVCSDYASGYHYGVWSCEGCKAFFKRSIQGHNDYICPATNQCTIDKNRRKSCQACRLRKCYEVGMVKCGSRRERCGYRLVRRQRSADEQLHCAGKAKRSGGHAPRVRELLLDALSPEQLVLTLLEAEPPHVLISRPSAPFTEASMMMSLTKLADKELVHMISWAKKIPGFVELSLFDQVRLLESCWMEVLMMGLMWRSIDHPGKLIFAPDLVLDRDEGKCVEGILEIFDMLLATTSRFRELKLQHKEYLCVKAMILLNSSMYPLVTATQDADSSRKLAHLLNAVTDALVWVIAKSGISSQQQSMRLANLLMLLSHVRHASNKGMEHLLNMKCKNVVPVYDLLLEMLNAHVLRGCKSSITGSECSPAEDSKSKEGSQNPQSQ
Summary of the method: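 HEK293T cells stably expressing ER beta LBD (aa 310-547) homodimer fragment-complementation reporter, dosed 24 h. Cells formaldehyde-fixed, Draq5-stained; gain in nuclear (agonist) or nuclear plus cytoplasmic (antagonist) fluorescence versus DMSO read by laser scanning cytometry.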

[2] = target: Estrogen receptor (Homo sapiens) (UniProt P03372); experiment: OT_ERa_GFPERaERE_0480: Odyssey Thera (OT) 8-hour HeLa Transcription Induction Assay for Estrogen Receptor (AID 2283381; active = hit-call score of the fitted dose curve at least 0.9, where 1 is the maximum; inactive = score below 0.9)
Chain of Estrogen receptor (Homo sapiens) (P03372 whole entry, looked up): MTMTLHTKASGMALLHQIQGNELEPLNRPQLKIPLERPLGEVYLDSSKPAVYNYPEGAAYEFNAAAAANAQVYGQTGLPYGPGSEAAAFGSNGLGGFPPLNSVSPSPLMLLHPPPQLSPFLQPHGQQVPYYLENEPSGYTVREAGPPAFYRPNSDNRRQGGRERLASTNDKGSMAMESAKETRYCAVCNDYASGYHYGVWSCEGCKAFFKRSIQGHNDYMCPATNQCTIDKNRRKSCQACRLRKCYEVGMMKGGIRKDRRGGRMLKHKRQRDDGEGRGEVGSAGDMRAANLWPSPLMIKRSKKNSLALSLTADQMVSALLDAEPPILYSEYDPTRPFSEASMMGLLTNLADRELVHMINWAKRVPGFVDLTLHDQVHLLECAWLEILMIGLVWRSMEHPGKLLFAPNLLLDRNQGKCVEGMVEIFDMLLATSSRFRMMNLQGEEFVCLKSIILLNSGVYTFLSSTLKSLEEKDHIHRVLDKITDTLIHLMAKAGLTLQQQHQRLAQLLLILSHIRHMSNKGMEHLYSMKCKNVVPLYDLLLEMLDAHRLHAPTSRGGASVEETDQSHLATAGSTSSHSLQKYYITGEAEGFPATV
Summary of the method: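 Cells (HeLa) receive compound; after 8 h, reporter fluorescence is imaged and quantified by high-content analysis. Gain-of-signal relative to DMSO gives the endpoint.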

[3] = target: Estrogen receptor (Homo sapiens) (UniProt P03372); experiment: OT_ERa_GFPERaERE_0120: Odyssey Thera (OT) 2-hour HeLa Transcription Induction Assay for Estrogen Receptor (AID 2283382)
Summary of the method: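 Measures ESR1 pathway reporter gain-of-signal in HeLa cells after a 2-hour treatment, detected as fluorescent protein induction by microscopy, DMSO as baseline.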

[4] = target: Bile acid receptor (Homo sapiens) (UniProt Q96RI1); experiment: OT_FXR_FXRSRC1_0480: Odyssey Thera (OT) 8-hour HEK293T Protein-Complementation Assay for Farnesoid X receptor/SRC-1 Co-activator (AID 2283383)
Chain of Bile acid receptor (Homo sapiens) (Q96RI1 whole entry, looked up, the tested form may be a part): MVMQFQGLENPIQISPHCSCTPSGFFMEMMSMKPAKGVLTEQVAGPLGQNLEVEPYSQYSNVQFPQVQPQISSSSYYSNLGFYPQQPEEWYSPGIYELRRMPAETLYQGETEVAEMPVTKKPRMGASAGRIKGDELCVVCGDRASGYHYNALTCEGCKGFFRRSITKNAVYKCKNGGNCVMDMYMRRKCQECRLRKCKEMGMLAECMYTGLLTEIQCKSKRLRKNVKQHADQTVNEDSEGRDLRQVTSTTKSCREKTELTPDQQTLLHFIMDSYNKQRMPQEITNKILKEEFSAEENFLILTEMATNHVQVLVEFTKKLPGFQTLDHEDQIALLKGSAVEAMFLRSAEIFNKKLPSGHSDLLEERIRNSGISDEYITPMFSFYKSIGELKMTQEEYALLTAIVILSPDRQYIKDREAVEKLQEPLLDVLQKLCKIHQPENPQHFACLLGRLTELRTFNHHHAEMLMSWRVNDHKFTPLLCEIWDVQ
Summary of the method: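 Co-activator recruitment to FXR was measured in living HEK293T cells, where interaction of the two fused partners restored an active fluorescent reporter. Signal gain after 8 h treatment was referenced to DMSO.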

[5] = target: Retinoic acid receptor RXR-alpha (Homo sapiens) (UniProt P19793); experiment: OT_NURR1_NURR1RXRa_0480: Odyssey Thera (OT) 8-hour HEK293T Protein Complementation Assay for Nurr1/retinoid X receptor (RXR) (AID 2283385)
Chain of Retinoic acid receptor RXR-alpha (Homo sapiens) (P19793 whole entry, looked up, the tested form may be a part): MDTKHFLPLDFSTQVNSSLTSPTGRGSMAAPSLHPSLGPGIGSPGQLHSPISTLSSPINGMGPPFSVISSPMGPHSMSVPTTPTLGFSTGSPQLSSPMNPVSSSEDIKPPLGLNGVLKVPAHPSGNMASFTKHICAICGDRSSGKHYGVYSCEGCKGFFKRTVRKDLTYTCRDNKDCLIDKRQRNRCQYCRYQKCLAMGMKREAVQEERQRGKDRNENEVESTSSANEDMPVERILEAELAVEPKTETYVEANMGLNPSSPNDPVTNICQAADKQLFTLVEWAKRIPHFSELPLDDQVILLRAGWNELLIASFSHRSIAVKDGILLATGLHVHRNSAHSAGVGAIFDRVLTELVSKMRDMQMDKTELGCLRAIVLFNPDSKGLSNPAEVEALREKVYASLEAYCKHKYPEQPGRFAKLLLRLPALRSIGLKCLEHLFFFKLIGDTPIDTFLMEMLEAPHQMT
Summary of the method: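 Compounds are applied to HEK293T cells carrying Nurr1 and RXRα linked to reporter fragments. After 8 h, fluorescence intensity reports heterodimer formation, with DMSO as baseline.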

[6] = target: Retinoic acid receptor RXR-alpha (Homo sapiens) (UniProt P19793); experiment: OT_NURR1_NURR1RXRa_1440: Odyssey Thera (OT) 24-hour HEK293T Protein Complementation Assay for Nurr1/retinoid X receptor (RXR) (AID 2283386)
Summary of the method: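 Measured as fluorescence from a reconstituted split reporter, this 24 h HEK293T complementation assay scores compound-induced gain of Nurr1/RXRα association relative to DMSO.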

[7] = target: Peroxisome proliferator-activated receptor gamma (Homo sapiens) (UniProt P37231); experiment: OT_PPARg_PPARgSRC1_0480: Odyssey Thera (OT) 8-hour Protein-Complementation Assay for Peroxisome Proliferator-activated Receptor Gamma / SRC-1 Co-activator (AID 2283387)
Chain of Peroxisome proliferator-activated receptor gamma (Homo sapiens) (P37231 whole entry, looked up, the tested form may be a part): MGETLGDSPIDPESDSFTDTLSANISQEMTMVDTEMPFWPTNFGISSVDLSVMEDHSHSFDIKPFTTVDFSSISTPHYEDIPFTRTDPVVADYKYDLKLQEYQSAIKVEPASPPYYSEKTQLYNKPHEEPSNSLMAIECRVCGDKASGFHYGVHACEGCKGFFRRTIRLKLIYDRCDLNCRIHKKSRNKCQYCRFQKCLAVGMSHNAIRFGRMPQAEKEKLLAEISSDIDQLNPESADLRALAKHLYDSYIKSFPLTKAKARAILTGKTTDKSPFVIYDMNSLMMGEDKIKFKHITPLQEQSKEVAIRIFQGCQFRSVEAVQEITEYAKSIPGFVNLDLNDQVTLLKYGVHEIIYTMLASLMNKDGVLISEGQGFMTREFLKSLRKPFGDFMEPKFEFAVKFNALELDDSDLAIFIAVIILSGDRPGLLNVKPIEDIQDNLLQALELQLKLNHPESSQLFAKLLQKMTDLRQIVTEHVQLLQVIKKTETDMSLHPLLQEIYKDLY
Summary of the method: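 Protein-fragment complementation in HEK293T: Venus YFP halves (residues 1-158, 159-239, mutated to IFP1/IFP2) fused to PPARg/SRC-1. 8 h exposure; N/C ratio at 488 nm; DMSO negative control.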

[8] = target: Peroxisome proliferator-activated receptor gamma (Homo sapiens) (UniProt P37231); experiment: OT_PPARg_PPARgSRC1_1440: Odyssey Thera (OT) 24-hour Protein-Complementation Assay for Peroxisome Proliferator-activated Receptor Gamma/ SRC-1 Co-activator (AID 2283388)
Summary of the method: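 HEK293T transiently transfected with PPARg/SRC-1 split-Venus YFP fusions 48 h before dosing, then treated 24 h at 37C. Fixed cells imaged; nuclear/cytoplasmic 488 nm fluorescence ratio, gain of signal versus DMSO.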

[9] = read-out: Tumor necrosis factor receptor superfamily member 6 (Homo sapiens) (UniProt P25445); experiment: LTEA_HepaRG_FAS: Life Technologies and Expression Analysis (LTEA) Assay for Fas cell surface death receptor (FAS) using HepaRG (AID 2283447; active = hit-call score of the fitted dose curve at least 0.9, where 1 is the maximum; inactive = score below 0.9); settings: mRNA level, 48 h; actives raise or lower the signal
Summary of the method: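 Differentiated HepaRG cells in serum-free induction medium were exposed 48 h to 8 half-log concentrations up to 100 uM in 0.5% DMSO, in duplicate. FAS mRNA was measured by qRT-PCR normalised to ACTB, GAPDH and POLR2A; bidirectional fit versus DMSO.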

[10] = CEETOX_H295R_11DCORT: CeeTox H295R High-throughput Steroidogenesis Assay for 11-Deoxycortisol (11DCORT) (AID 2283432; active = hit-call score of the fitted dose curve at least 0.9, where 1 is the maximum; inactive = score below 0.9); settings: actives raise or lower the signal
Summary of the method: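 Adrenal carcinoma line H295R, run per OECD 456 with minor changes, was forskolin-stimulated (10 uM, 48 h) before a 48 h chemical exposure at 0.1% DMSO. Secreted 11-deoxycortisol was quantified by HPLC-MS/MS.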

[11] = CEETOX_H295R_OHPROG: CeeTox H295R High-throughput Steroidogenesis Assay for OH-Progesterone (OHPROG) (AID 2283435; active = hit-call score of the fitted dose curve at least 0.9, where 1 is the maximum; inactive = score below 0.9); settings: actives raise or lower the signal
Summary of the method: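 Secreted 17alpha-hydroxyprogesterone is read by tandem MS from media of forskolin-primed H295R cells dosed with chemical for 48 h. Activity is fitted in both directions against DMSO baseline; cytotoxic concentrations are re-tested diluted.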

[12] = CEETOX_H295R_CORTIC: CeeTox H295R High-throughput Steroidogenesis Assay for Corticosterone (CORTIC) (AID 2283437; active = hit-call score of the fitted dose curve at least 0.9, where 1 is the maximum; inactive = score below 0.9;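 also: corticosterone secreted into medium quantified by mass spectrometry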); settings: actives raise or lower the signal
Summary of the method: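 H295R adrenal cells prestimulated 48 hours with 10 uM forskolin, then exposed 48 hours to chemical in 0.1% DMSO. Corticosterone in medium measured by HPLC-MS/MS after MTBE extraction; MTT viability in the same wells; bidirectional fit versus DMSO.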

[13] = CEETOX_H295R_CORTISOL: CeeTox H295R High-throughput Steroidogenesis Assay for Cortisol (AID 2283438; active = hit-call score of the fitted dose curve at least 0.9, where 1 is the maximum; inactive = score below 0.9;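 also: cortisol secreted into medium quantified by LC-MS/MS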); settings: actives raise or lower the signal
Summary of the method: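 Human adrenocortical H295R cells (passage ≤10) received test chemicals for 48 h after forskolin priming. Secreted cortisol was measured by LC-MS/MS.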

[14] = CEETOX_H295R_DOC: CeeTox H295R High-throughput Steroidogenesis Assay for DOC (AID 2283439; active = hit-call score of the fitted dose curve at least 0.9, where 1 is the maximum; inactive = score below 0.9); settings: actives raise or lower the signal
Summary of the method: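 Secreted DOC was quantified from H295R media by HPLC-MS/MS after 48 h chemical exposure following 48 h forskolin (10 uM) prestimulation. Values were fitted in both directions relative to DMSO, the negative control and baseline.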

[15] = CEETOX_H295R_ESTRADIOL: CeeTox H295R High-throughput Steroidogenesis Assay for Estradiol (AID 2283440; active = hit-call score of the fitted dose curve at least 0.9, where 1 is the maximum; inactive = score below 0.9;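 also: estradiol secreted into medium quantified by LC-MS/MS after dansyl derivatisation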); settings: actives raise or lower the signal
Summary of the method: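 H295R cells pre-stimulated 48 h with 10 uM forskolin, then exposed 48 h to chemical in 0.1% DMSO. Medium estradiol quantified by MTBE extraction, dansyl derivatisation and HPLC-MS/MS; bidirectional fit versus DMSO; MTT viability required >/=70%.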

[16] = CEETOX_H295R_ESTRONE: CeeTox H295R High-throughput Steroidogenesis Assay for Estrone (AID 2283441; active = hit-call score of the fitted dose curve at least 0.9, where 1 is the maximum; inactive = score below 0.9;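 also: estrone secreted into medium measured by LC-MS/MS after dansyl derivatization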); settings: actives raise or lower the signal
Summary of the method: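 H295R cells; 48 h forskolin (10 uM) prestimulation; 48 h compound exposure, 0.1% DMSO final. Medium estrone: MTBE extraction, dansyl derivatization, HPLC-MS/MS. Bidirectional fit vs DMSO.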

[17] = CEETOX_H295R_PROG: CeeTox H295R High-throughput Steroidogenesis Assay for Progesterone (PROG) (AID 2283442; active = hit-call score of the fitted dose curve at least 0.9, where 1 is the maximum; inactive = score below 0.9); settings: actives raise or lower the signal
Summary of the method: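 H295R adrenal cells prestimulated 48 h with 10 uM forskolin, then exposed 48 h to test chemical in 0.1% DMSO. Progesterone in medium quantified by HPLC-MS/MS after MTBE extraction; viability checked by MTT in same wells.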

Measured: AC50

CCCCc1ccc2c(n1)[C@@H](c1ccc(OC)cc1C[C@H](C)C(=O)O)[C@H](C(=O)O)[C@H]2c1ccc2c(c1)OCO2
inactive: [1] | [2] | [3] | [4] | [5] | [6] | [7] | [8] | [9]

CCc1c(C(=O)NN2CCCCC2)nn(-c2ccc(Cl)cc2Cl)c1-c1ccc(Br)cc1
active: [9] 50 µM
inactive: [1] | [2] | [3] | [4] | [5] | [6] | [7] | [8]

Cc1ccc(C(C)C)c(O)c1
inactive: [1] | [2] | [3] | [5] | [6] | [7] | [8] | [9]

O=c1[nH]cc(F)c(=O)[nH]1
active: [9] 31.3 µM
inactive: [1] | [2] | [3] | [4] | [5] | [6] | [7] | [8]

Nc1ccccc1N
active: [9] 50 µM
inactive: [1] | [2] | [3] | [5] | [6] | [7] | [8] | [10] | [11] | [12] | [13] | [14] | [15] | [16] | [17]

CCCCCCCCCCCCCO
active: [5] 67.5 µM
inactive: [1] | [2] | [3] | [5] | [6] | [7] | [8] | [9]

C1CCC(SSC2CCCCC2)CC1
active: [5] 79.5 µM
inactive: [1] | [2] | [3] | [5] | [6] | [7] | [8] | [9]

CCCCCCCCCCC
inactive: [1] | [2] | [3] | [5] | [6] | [7] | [8] | [9]

CCCCCCCCCCO
inactive: [1] | [2] | [3] | [4] | [5] | [7] | [8] | [9]

COc1cc(-c2nc(NC(=O)c3cc4cc(C)cc(C)c4n3CC(=O)O)sc2CCC2CCCCC2)c(OC)cc1Cl
inactive: [1] | [3] | [4] | [7] | [8]
active: [2] 66.2 µM | [5] 10.3 µM and 10 µM | [6] 10.3 µM and 9.86 µM | [9] 20.8 µM

CCCCCCOCCO
inactive: [1] | [2] | [3] | [5] | [6] | [7] | [8] | [9]
